Experimental data: PubChem BioAssay (Tox21)
Records with an inconclusive call do not appear. Activity calls are given as the source filed them. Unless noted, calls come from the whole dose curve; as a rule, active = well fitted curve in the direction sought with a large enough effect in the repeat runs; inconclusive = weak or mixed curves; inactive = no such curve, though single readings can be large; an effect the other way counts as inactive or inconclusive.

Experiments:
[1] = qHTS assay to identify small molecule antagonists of the TGF-beta/Smad signaling pathway - cell viability counter screen (AID 1346824); note: nearly all actives have a fitted effect of over 50% in size; note: potency is the fitted concentration of half-maximal effect
In short: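 SBE-bla HEK 293T cells, incubated overnight, then compound plus 0.25 ng/mL TGF-beta1 (stock added) for 5 hr at 37 C. Viability was read in the same wells by CellTiter-Glo luminescence after 30 min at room temperature.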

[2] = qHTS assay to identify small molecule agonists of the TGF-beta/Smad signaling pathway - cell viability counter screen (AID 1346829); note: nearly all actives have a fitted effect of over 45% in size; note: potency is the fitted concentration of half-maximal effect; for activity change, negative = cytotoxicity: top concentration of the series differs between compounds
In short: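 Same-well cytotoxicity: CellTiter-Glo added after the 2 hr room-temperature beta-lactamase substrate step, luminescence measured 30 min later; cells had 5 hr of compound at 37 C.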

[3] = qHTS assay to identify small molecule agonists of the TGF-beta/Smad signaling pathway (AID 1346859; active = well fitted activation curve with a large enough effect in the signal ratio in the repeat runs, not every such curve was filed as active; the % refers to the signal ratio; note: series mostly up to about 77 µM)
In short: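 SBE-bla HEK 293T, 4,000 cells/well, plated o/n; cpd in DMSO, 5 hr, 37 C/5% CO2; B/G FRET substrate 2 hr RT; ex 405, em 460/530 nm.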

[4] = Caspase-3/7 induction in HepG2 cells by small molecules, qHTS assay (AID 1346978); note: nearly all actives have a fitted effect of over 15% in size; note: potency is the fitted concentration of half-maximal effect
In short: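 Wild-type HepG2 cells, 2,000/well, settled 5 hr at 37 C and 5% CO2, then compound-treated for 17 hr; caspase-3/7 activity read by luminescent Caspase-Glo 3/7 after 30 min at room temperature.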

[5] = target: Thyrotropin-releasing hormone receptor (Homo sapiens) (UniProt P34981); assay: qHTS assay to identify small molecule antagonists of the thyrotropin-releasing hormone receptor (TRHR) signaling pathway (AID 1346877; active = well fitted inhibition curve with a large enough effect in the repeat runs, not every such curve was filed as active; note: potency is the fitted concentration of half-maximal effect; for activity, negative = inhibition: series mostly up to about 51 µM)
Sequence of Thyrotropin-releasing hormone receptor (Homo sapiens) (P34981 whole entry, looked up): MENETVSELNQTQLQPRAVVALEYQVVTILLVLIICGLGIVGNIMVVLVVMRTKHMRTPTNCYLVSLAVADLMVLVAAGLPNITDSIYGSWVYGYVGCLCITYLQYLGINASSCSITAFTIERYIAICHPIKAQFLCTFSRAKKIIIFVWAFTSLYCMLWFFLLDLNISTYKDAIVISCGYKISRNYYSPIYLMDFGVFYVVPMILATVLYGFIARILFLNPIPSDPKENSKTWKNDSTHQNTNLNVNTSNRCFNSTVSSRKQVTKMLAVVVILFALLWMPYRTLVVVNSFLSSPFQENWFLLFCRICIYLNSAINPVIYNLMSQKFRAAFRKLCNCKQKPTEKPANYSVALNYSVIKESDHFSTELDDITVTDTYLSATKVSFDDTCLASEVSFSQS
In short: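 Following an 18 h incubation at 37 °C and a 2 h calcium dye load, TRHR-HEK293 cells were exposed to compound (5 min, room temperature) and challenged with TRH, 1 nM final.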

[6] = Human pregnane X receptor (PXR) small molecule agonists, qHTS cell viability counter screen (AID 1346977); note: nearly all actives have a fitted effect of over 50% in size; note: potency is the fitted concentration of half-maximal effect
In short: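 PXR-Luc HepG2, 2,000 cells/well, 5% charcoal-stripped FBS; 5hr settle; cpd 24hr, 37C/5% CO2; CellTiter-Fluor at 23hr, read 1hr later (fluorescence).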

[7] = Caspase-3/7 induction in CHO-K1 cells by small molecules, qHTS cell viability counter screen (AID 1346979); note: nearly all actives have a fitted effect of over 35% in size; note: potency is the fitted concentration of half-maximal effect
In short: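 Cells (CHO-K1, wild type) are plated at 1,500 per well and incubated 5hr. Test compounds in DMSO are then pinned in, followed by 16hr at 37C and 5% CO2. Viability is read by CellTiter-Fluor fluorescence after 1hr.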

[8] = target: Thyrotropin-releasing hormone receptor (Homo sapiens) (UniProt P34981); assay: qHTS assay to identify small molecule agonists of the thyrotropin-releasing hormone receptor (TRHR) signaling pathway (AID 1346891; calls by dose curve; note: series mostly up to about 58 µM)
In short: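 Intracellular calcium rise, read as fluorescence every second for 3 min, served as the agonist signal in dye-loaded HEK293 cells expressing TRHR; each compound ran at 15 concentrations in triplicate.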

[9] = qHTS assay to identify small molecule agonists of the progesterone receptor (PR) signaling pathway - cell viability counter screen (AID 1346799; calls by dose curve; note: nearly all actives have a fitted effect of over 45% in size)
In short: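 Luminescence from CellTiter-Glo, added after the beta-lactamase FRET read in the same wells, gave cytotoxicity in PR-UAS-bla HEK293T cells treated with compounds for 16 hr at 37C.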
% is set by controls: 0 for no effect and ±100 for the full control effect.

CCCCCCCC/C=C\CCCCCCCC(=O)N(CCO)CCO
inactive: Potency [1] | Potency [2] | outcome [3] | Potency [4]

Cc1ccc(S(=O)(=O)C(I)I)cc1
active: Potency [2] 49 µM | Potency [5] 10.7 µM | Potency [6] 27.3 µM | Potency [7] 15.4 µM
inactive: outcome [3] | Potency [4]

CCCCCCCCCCCCN1CCCC1=O
inactive: Potency [1] | Potency [2] | outcome [3] | Potency [5] | Potency [8]
active: Potency [7] 61.1 µM

O=C(Nc1ccccc1)c1cc(Cl)ccc1O
inactive: outcome [3] | Potency [5] | Potency [8]
active: Potency [6] 12.2 µM

O=C(N[C@H](CO)[C@H](O)c1ccc([N+](=O)[O-])cc1)C(Cl)Cl
inactive: Potency [1] | Potency [2] | outcome [3] | Potency [6] | Potency [4] | Potency [7]

CSc1nnc(C(C)(C)C)c(=O)[nH]1
inactive: Potency [1] | Potency [2] | outcome [3] | Potency [5] | Potency [8] | Potency [6] | Potency [4]

O=C1CCC/C=C\CCCCCCCCCC1
inactive: Potency [1] | Potency [2] | outcome [3] | Potency [5] | Potency [8] | Potency [4]

CC1=C(/C=C/C(C)=C/C=C/C(C)=C\C(=O)O)C(C)(C)CCC1
inactive: Potency [1] | Potency [2] | outcome [3] | Potency [5] | Potency [8] | Potency [6] | Potency [4]

CN1CC[C@H](c2c(O)cc(O)c3c(=O)cc(-c4ccccc4Cl)oc23)[C@H](O)C1
inactive: Potency [1] | Potency [2]
active: Potency [6] 0.0944 µM | Potency [4] 0.237 µM | Potency [7] 0.0944 µM

CS(=O)(=O)c1ccc([C@@H](CC2CCCC2)C(=O)Nc2cnccn2)cc1Cl
active: Potency [7] 61.1 µM

CC(C)(c1ccc(Oc2ccc(N)cc2)cc1)c1ccc(Oc2ccc(N)cc2)cc1
inactive: Potency [9] | Potency [1] | Potency [2] | outcome [3] | Potency [5] | Potency [8] | Potency [4]

COCCC(=O)OC
inactive: Potency [9] | Potency [1] | Potency [2] | outcome [3] | Potency [5] | Potency [8] | Potency [6] | Potency [4] | Potency [7]

C=Cc1ccc(O)c(OC)c1
inactive: Potency [9] | Potency [1] | Potency [2] | outcome [3] | Potency [5] | Potency [8] | Potency [6] | Potency [4] | Potency [7]

Nc1ccc(Oc2cccc(Oc3ccc(N)cc3)c2)cc1
inactive: Potency [1] | Potency [2] | outcome [3] | Potency [5] | Potency [8] | Potency [6] | Potency [4]

O=c1[nH]cccc1O
inactive: Potency [1] | Potency [2] | outcome [3] | Potency [6] | Potency [4] | Potency [7]

O=C(NCc1ncc(C(F)(F)F)cc1Cl)c1c(Cl)cccc1Cl
inactive: Potency [1] | Potency [2] | outcome [3] | Potency [5] | Potency [8] | Potency [6] | Potency [7]
active: Potency [4] 19.3 µM

CCOc1ccc([N+](=O)[O-])cc1
inactive: Potency [1] | Potency [2] | outcome [3] | Potency [5] | Potency [8] | Potency [6]
active: Potency [4] 55.3 µM

COc1cc(/C=C/C(=O)CC(=O)/C=C/c2ccc(O)c(OC)c2)ccc1O
inactive: Potency [5]
active: Potency [6] 30.8 µM | Potency [7] 43.5 µM

CCCCCCCCCCCCCCCCCCNC(=O)OC1CCN(C(=O)OC[C@H](COC(=O)N(Cc2cccc[n+]2CC)C(=O)c2ccccc2OC)OC)CC1
inactive: Potency [5] | Potency [8] | Potency [4]
active: Potency [6] 26.6 µM | Potency [7] 29.8 µM

CCCCCCCCOC(=O)c1cc(O)c(O)c(O)c1
inactive: Potency [1] | Potency [2]

O=S(=O)(c1ccc(OCc2ccccc2)cc1)c1ccccc1O
inactive: Potency [1] | Potency [2] | outcome [3]
active: Potency [6] 61.1 µM | Potency [7] 43.3 µM

CN1CCN(c2ccccc2/C=C2\SCCN(c3ccc(Cl)c(Cl)c3)C2=O)CC1
active: Potency [6] 27.3 µM | Potency [7] 61.1 µM

COc1cc2ncnc(Nc3cccc(Cl)c3)c2cc1OC
inactive: viability change, negative = cytotoxic [1] 0.414% [at 15.8 µM] | activity change, negative = cytotoxicity [2] 9.42% [at 15.8 µM] | activation [3] -4.98% [at 15.8 µM] | activity, negative = inhibition [5] -3.3% [at 10.5 µM] | activation [8] -0.271% [at 11.8 µM] | caspase activation [4] 0.14% [at 19 µM] | activity change, negative = cytotoxicity [7] -12.4% [at 19 µM]

CCCOC(=O)c1ccc(O)cc1
inactive: Potency [1] | Potency [2] | outcome [3] | Potency [5] | Potency [8] | Potency [6] | Potency [4] | Potency [7]

COc1cc([C@@H]2c3cc4c(cc3[C@@H](O[C@@H]3O[C@@H]5CO[C@@H](C)O[C@H]5[C@H](O)[C@H]3O)[C@H]3COC(=O)[C@H]23)OCO4)cc(OC)c1O
inactive: Potency [1] | Potency [2]

C=CCc1cc(S(=O)(=O)c2ccc(O)c(CC=C)c2)ccc1O
inactive: Potency [1] | Potency [2] | outcome [3] | Potency [4]

O=C1C=CC(=O)N1c1cccc(N2C(=O)C=CC2=O)c1
active: Potency [1] 54.9 µM | Potency [6] 61.1 µM
inactive: outcome [3] | Potency [8] | Potency [4]

c1ccc(-c2ccccc2-c2ccccc2)cc1
inactive: Potency [1] | Potency [2] | outcome [3] | Potency [5] | Potency [8] | Potency [4]

Clc1nc(C(Cl)(Cl)Cl)c(Cl)c(Cl)c1Cl
inactive: Potency [9] | Potency [1] | Potency [2] | outcome [3] | Potency [5] | Potency [8]
active: Potency [7] 30.6 µM

S=C1NC=NC2N=CNC12 (stereo not drawn)
active: Potency [1] 3.47 µM
inactive: outcome [3] | Potency [5] | Potency [8] | Potency [6]

c1ccc2occc2c1
inactive: Potency [1] | Potency [2] | outcome [3] | Potency [5] | Potency [8] | Potency [6] | Potency [7]

CCCC(=O)c1cc(O)c(O)cc1O
inactive: Potency [1] | Potency [2] | Potency [5] | Potency [8]
active: Potency [6] 44.7 µM | Potency [7] 51.4 µM

O=C1OC(O)C(C(Cl)Cl)=C1Cl (stereo not drawn)
inactive: Potency [9] | Potency [1] | Potency [2] | outcome [3] | Potency [5] | Potency [8] | Potency [4]
active: Potency [7] 17.8 µM

Cc1ccc(Cl)c(N)c1Cl
inactive: Potency [1] | Potency [2] | outcome [3]

CCSCC
inactive: Potency [1] | Potency [2] | outcome [3] | Potency [5] | Potency [8] | Potency [7]

CC(O)(c1ccc(Cl)cc1)c1ccc(Cl)cc1
inactive: Potency [9] | Potency [1] | Potency [2] | outcome [3] | Potency [8]

CO[Si](OC)(c1ccccc1)c1ccccc1
inactive: Potency [1] | Potency [2] | outcome [3] | Potency [5] | Potency [8] | Potency [6] | Potency [4]
